# Measurements taken from the supplement of paper PMC6555819.
# How the values were obtained:
# Assay in all cases: PBM binding z-score (relative to random genomic background probes); higher = stronger binding; sequences stand for … in GC…GCGATTGACAGCGTAGAATGAAGG
# [1] = system: FXR:RXRa (NR concentration 270 nM, RXRa partner concentration 90 nM)
# How it was run: (§1)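 Custom Agilent 4×180K protein-binding microarrays carried double-stranded probes. Their 34-nt variable regions held direct-repeat seeds, single-nucleotide variants, half-site ablations and random human genomic background sequences. Arrays were incubated 1 h with ligand-free nuclear receptor dimers in PBS pH 7.4, 2% milk, 0.02% Triton X-100, 1 mM DTT, 0.2 mg/mL BSA and 0.4 mg/ml salmon testes DNA. Antibodies against each partner (one per run) detected binding, and scanned fluorescence was regression-normalized. Binding z-scores use random background probes as reference.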
# [2] = system: LXRa:RXRa (NR concentration 270 nM, RXRa partner concentration 90 nM)
# How it was run: as §1
# [3] = system: LXRa homodimer (NR concentration 270 nM)
# How it was run: as §1
# [4] = system: LXRb:RXRa (NR concentration 270 nM, RXRa partner concentration 90 nM)
# How it was run: as §1
# [5] = system: LXRb homodimer (NR concentration 270 nM)
# How it was run: as §1
# [6] = system: PPARa:RXRa (NR concentration 270 nM, RXRa partner concentration 90 nM)
# How it was run: as §1
# [7] = system: PPARg:RXRa (NR concentration 180 nM, RXRa partner concentration 90 nM)
# How it was run: as §1
# [8] = system: PPARg:RXRa 270nM:90nM, anti-RXR (NR concentration 270 nM, RXRa partner concentration 90 nM)
# How it was run: as §1
# [9] = system: PPARg:RXRa 30nM:10nM, anti-RXR (NR concentration 30 nM, RXRa partner concentration 10 nM)
# How it was run: as §1
# [10] = system: PPARg:RXRa 90nM:30nM, anti-RXR (NR concentration 90 nM, RXRa partner concentration 30 nM)
# How it was run: as §1
Sequence,PBM binding z-score [1],PBM binding z-score [2],PBM binding z-score [3],PBM binding z-score [4],PBM binding z-score [5],PBM binding z-score [6],PBM binding z-score [7],PBM binding z-score [8],PBM binding z-score [9],PBM binding z-score [10]
CCGACTGGGGCAAGGTTACCATAACGCACAGCCA,0.287,0.668,-0.166,0.835,-1.25,2.12,2.78,3.43,1.23,2.86
CCTACTGGGCCATTCAGAGGTCGTTGATCATATG,0.36,0.813,0.735,0.964,-0.712,1.97,0.916,1.26,-0.074,0.672
CCTATTAGTTGACCATAAGGGCAACCGTAGCTCG,0.644,0.364,0.502,0.478,0.7,0.679,0.376,0.487,0.0256,0.357
TCTTGTAGATCAAACAGGTTAAGAAAGCCTGAGT,0.553,0.608,0.121,0.509,-0.073,1.1,-0.134,1.44,2.65,2.3
TCTTGTAGATCAACAGGAGGTTAAGAAGGATCGA,0.614,0.955,0.0858,0.854,-0.55,1.34,0.000249,1.23,2.58,1.73
CAAACTAGGTCACTGAGGTCAAAGTCCGTGCGTA,6.44,5.9,5.56,5.66,1.56,6.2,9.39,7.91,5.72,7.61
ACTATTAGTTGACTTAGGTCAACCGATACGACGC,1.69,2.25,1.71,2.39,1.28,2.29,1.35,1.35,0.53,0.993
CAAACTAGGTCACCCGAAGGTCAAAGTCCGCATG,6.1,6.03,4.86,5.07,1.57,6.24,9.64,8,5.77,7.5
CCGAGCAGGTTATGGGGCATTCAGGCAACGGTGA,0.101,0.177,-0.511,0.325,-0.148,1.45,0.617,1.24,-0.414,0.762
ACAGACAGGTGAGTGAAGGTAGCTCAGCTGGACG,-0.0191,-0.179,-0.74,-0.796,-0.607,-0.372,0.284,0.0552,-0.201,-0.0871
GCATATAGGTAACACAAGGTGAAAGTCCGATTGT,0.896,3.64,-0.04,1.36,-0.351,2.19,2.09,2,0.512,1.26
ATCTCAAGGTAAAGTTCAGTGAAAGATCGATAGA,1.67,2.17,1.5,1.42,0.854,2.22,1.97,3.4,1.67,2.73
